Bioassay records: PubChem BioAssay, NMMLSC
Avidin bead fluor: green autofluorescence of compounds with avidin beads – biophysical, 488/530 nm, flow cytometry, artefact control, profiling panel; compound fluorescence 488/530 nm; hits give high values; fluorescence (KMESF) at 10 µM; 220,000 tested, 0.38% active; in the data active = fluorescence above about 47
RGS8-Gao reg: RGS8-Galphao binding modulators, primary screen, biochemical, multiplexed bead flow cytometry | Guanine nucleotide-binding protein G(o) subunit alpha (Homo sapiens), P09471 | actives lie on both sides | response (percent of control binding), % at 10 µM | 220,000 tested, 0.34% active | AID 1423, 2008; in the data active = response below about 60% or above about 140%; inactive = in between;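 also: Galphao activated as the GDP aluminium fluoride complex binding bead-coupled RGS8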
RGS16-Gao: modulators of RGS16 binding to Galphao, primary screen, biochemical, human proteins, multiplexed bead flow cytometry; binding response (% of control), % at 10 µM; Regulator of G-protein signaling 16 (Homo sapiens) + Guanine nucleotide-binding protein …; 220,000 tested, 0.38% active; bead-based flow cytometry RGS16-Galphao binding, fluorescence; actives lie on both sides;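 also: Galphao activated by GDP with aluminum fluoride before binding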
GSH fluor: compound fluorescence on glutathione beads, profiling panel, artefact control, biophysical, 488/530 nm, flow cytometry. GSH beads flow cytometry, compound fluorescence 488/530 nm; hits give high values. fluorescence (KMESF) at 10 µM. 190,000 tested, 0.25% active. AID 1776, 2009; in the data active = fluorescence above about 89;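 also: glutathione beads carrying GST-tagged Bcl family fusion proteins plus one bare bead set; values are compound well signal with DMSO vehicle wells as background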
RGS7-Gao reg: RGS7-Galphao binding modulators, primary screen, biochemical, multiplexed bead flow cytometry; actives lie on both sides; binding response (% of control), % at 10 µM; 220,000 tested, 0.35% active; in the data active = binding response below about 49% or above about 150%;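 also: fluorescent Galphao held in activated GDP-AlF4 state binding bead-coupled RGS7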
RGS4-Gao reg: modulators of RGS4 binding to Galphao, primary screen, biochemical, multiplexed bead flow cytometry; Guanine nucleotide-binding protein G(o) subunit alpha (Homo sapiens), P09471; 220,000 tested, 0.33% active; actives lie on both sides; binding response (% of control), % at 10 µM; in the data active = binding response below about 49% or above about 150%; inactive = in between;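 also: fluorescent Galphao activated with aluminum fluoride binding bead-coupled RGS4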
RGS4-Gao HTS: modulators of RGS–Galpha-o binding, primary screen, biochemical, multiplexed beads, flow cytometry, RGS4/7/8/16/19; 1,600 tested, 99% active; AID 1504, 2009; multiplexed bead flow cytometry; shares compounds with RGS16-Gao; RGS4–Galpha-o binding response, % at 10 µM;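 also: fluorescently labeled Galpha-o bound to GDP with aluminium fluoride binding biotinylated RGS beads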
Avidin counter: disruption of biotin probe capture by avidin, counter-screen for RGS protein interaction modulators, biochemical, flow cytometry, bead-based. inhibition, % at 10 µM. AID 1783, 2009. shares compounds with RGS16-Gao. 1,700 tested, under 10 active. streptavidin beads, fluorescein-biotin binding;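 active = inhibition above 50%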;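 also: median green fluorescence of gated singlet beads compared with DMSO control wells; 0% = DMSO wells and 100% = complete loss of bead fluorescence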
RGS8-Gao confirm: RGS8-Galphao binding modulators, confirmation, biochemical, multiplexed bead flow cytometry, single concentration; shares compounds with RGS16-Gao; 1,700 tested, 3% active; AID 1836, 2009; binding response (% of control), % at 10 µM; bead-based flow cytometry RGS8-Galphao binding, fluorescence; actives lie on both sides; in the data active = binding response below about 72% or above about 130%; inactive = in between;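 also: Galphao activated as GDP AlF4 complex before binding bead RGS8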
RGS7-Gao single: RGS7-Galphao binding modulators, confirmation, biochemical, multiplexed bead flow cytometry, single concentration. AID 1837, 2009. bead-based flow cytometry RGS7-Galphao binding; actives lie on both sides. shares compounds with RGS16-Gao. response (percent of control binding), % at 10 µM. 1,700 tested, 7.8% active; in the data active = response below about 75% or above about 130%; inactive = in between;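 also: fluorescent Galphao activated with GDP and aluminum fluoride binding bead-coupled RGS7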
RGS16-Gao single: modulators of RGS16-Galphao protein binding, confirmation, biochemical, single concentration, multiplexed bead flow cytometry; response (% of control binding), % at 10 µM; 1,700 tested, 4% active; shares compounds with RGS16-Gao; bead-based flow cytometry; actives lie on both sides; in the data active = response below about 74% or above about 130%; inactive = in between;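 also: Galphao activated as the GDP aluminium fluoride complex binding bead-coupled RGS16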
RGS4-Gao confirm: modulators of RGS4-Galphao protein binding, confirmation, biochemical, single concentration, multiplexed bead flow cytometry; AID 1840, 2009; actives lie on both sides; binding response (% of control), % at 10 µM; 1,700 tested, 4% active; shares compounds with RGS16-Gao; in the data active = binding response below about 74% or above about 130%; inactive = in between
RGS19-Gao single: regulators of RGS19-Galphao binding, confirmation, biochemical, single point, multiplexed bead flow cytometry; shares compounds with RGS16-Gao; bead-based flow cytometry RGS19-Galphao binding; actives lie on both sides; response (percent of control binding), % at 10 µM; 1,700 tested, 5% active; AID 1841, 2009; in the data active = response below about 50% or above about 160%; inactive = in between;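 also: 100% = no compound control and 0% = blank background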
* = called active by the depositor; [ ] = another dose, or the depositor's remark. An excerpt weighted towards active compounds, which were near 1.2% of everything screened. Unless noted, no rule for the calls is given here.

Results for COC(=O)CNC(=O)c1ccc(C)s1 ?
Avidin bead fluor: 14; RGS8-Gao reg: 96; RGS16-Gao: 99; GSH fluor: 22; RGS7-Gao reg: 101; RGS4-Gao reg: 100

Results for O=C(CN1CCc2ccccc2C1)Nc1ccc(Br)cc1 ?
Avidin bead fluor: 3; RGS8-Gao reg: 146*[activator]; RGS16-Gao: 362; GSH fluor: 54; RGS7-Gao reg: 111; RGS4-Gao reg: 120; RGS4-Gao HTS: 120*; Avidin counter: 2; RGS8-Gao confirm: 100; RGS7-Gao single: 94; RGS16-Gao single: 100; RGS4-Gao confirm: 99; RGS19-Gao single: 104

What do the screens show for `O=C(NCc1ccccc1)c1cnsn1`?
Avidin bead fluor: 1; RGS8-Gao reg: 13*; RGS16-Gao: 6.7*; GSH fluor: 13; RGS7-Gao reg: 9.6*; RGS4-Gao reg: 24*; Avidin counter: -1; RGS8-Gao confirm: 103; RGS7-Gao single: 102; RGS16-Gao single: 102; RGS4-Gao confirm: 102; RGS19-Gao single: 93

Results for O=[N+]([O-])c1ccc(Sc2ccccc2)nc1 ?
Avidin bead fluor: 5; RGS8-Gao reg: 103; RGS16-Gao: 106; GSH fluor: 13; RGS7-Gao reg: 98; RGS4-Gao reg: 100

How did Cc1nc2c(cc1C#N)C(=O)c1ccccc1-2 do in these assays?
Avidin bead fluor: 1; RGS8-Gao reg: 74; RGS16-Gao: 18*; GSH fluor: 6; RGS7-Gao reg: 85; RGS4-Gao reg: 86; RGS4-Gao HTS: 86*; Avidin counter: -1; RGS8-Gao confirm: 98; RGS7-Gao single: 99; RGS16-Gao single: 99; RGS4-Gao confirm: 99; RGS19-Gao single: 97
